# PubChem BioAssay AID1491 (National Center for Advancing Translational Sciences (NCATS), 2009)
# “And” between values parts separate entries of the source, which are not always exact repeats. Identical values can stand only once. Records with an inconclusive call do not appear. Entries that show only a call come without a potency. The source made the active and inactive calls. Calls follow the shape of the dose curve; as a rule, active = well fitted inhibition curve with a large enough effect in the main read-out, with a control signal flat; inconclusive = small, poorly fitted or top-dose-only effect, or a change in a side signal; inactive = flat fitted curve, though single readings scatter.
# Target: Neuropeptide S receptor (Homo sapiens) (UniProt Q6W5P4)
# Sequence (Q6W5P4 whole entry, looked up): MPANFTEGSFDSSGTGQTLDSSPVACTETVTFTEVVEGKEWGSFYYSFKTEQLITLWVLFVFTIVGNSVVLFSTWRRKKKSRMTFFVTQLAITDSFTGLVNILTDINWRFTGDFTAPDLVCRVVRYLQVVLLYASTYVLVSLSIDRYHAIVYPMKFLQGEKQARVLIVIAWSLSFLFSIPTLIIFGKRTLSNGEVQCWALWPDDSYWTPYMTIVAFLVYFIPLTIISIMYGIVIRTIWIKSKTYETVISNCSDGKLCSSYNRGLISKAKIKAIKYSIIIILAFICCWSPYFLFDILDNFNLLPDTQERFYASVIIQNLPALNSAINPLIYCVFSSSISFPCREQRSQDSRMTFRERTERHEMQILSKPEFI
# Test: Confirmation Concentration-Response Assay for Antagonists of the Neuropeptide S Receptor: cAMP Signal Transduction
# Conditions: CHO-NPSR cells, cAMP TR-FRET, antagonist mode; series mostly up to 22.3 µM
# In short: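 LANCE TR-FRET cAMP read-out: 665/620 nm emission ratio, with the 620 nm donor channel also reported, after 2 h RT detection. Stably transfected CHO-NPSR cells got compound titrations and 100 nM NPS in stimulation reagent for 60 min at 37C. IC50 came from Hill fits.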
# Potency is read from the fitted curve at half-maximal effect.
row,SMILES,Potency
1,O=C(N/N=C/c1ccc([N+](=O)[O-])o1)c1ccc(O)cc1,inactive
2,COc1cc(/C=C2\SC(c3ccc(C)cc3)=NC2=O)cc(OC)c1O,10 µM (active)
3,COc1ccccc1-c1nnc(SC2CCc3ccccc3NC2=O)s1 (stereo not drawn),inactive
4,O=C(CCc1ccccc1)Nc1ncnc2c1C(c1ccccc1)c1c(ccc3ccccc13)O2 (stereo not drawn),3.55 µM (active)
5,Nn1c(COc2ccccc2)nnc1SCc1cc(=O)[nH]c2ccccc12,inactive
6,Cc1ccc(-c2ccc(/C=C3\C(=O)ON=C3c3ccccc3)o2)c([N+](=O)[O-])c1,2.82 µM (active)
7,CC1CCCc2sc3nc(N4CCN(CCO)CC4)n4ncnc4c3c21 (stereo not drawn),inactive
8,c1ccc(CSC2=NNC(c3ccccn3)S2)cc1 (stereo not drawn),inactive
9,CCOc1ccc(N2C(=O)CC(NCCc3ccncc3)C2=O)cc1 (stereo not drawn),inactive
10,CN(C)c1ccc(N=Cc2ccco2)cc1,inactive
11,O=C(N1CCOCC1)C1(c2ccc(Cl)cc2)CCCC1,inactive
12,CCCCNS(=O)(=O)c1ccc2nc(-c3cccnc3)cc(C(=O)NC(C)CC)c2c1 (stereo not drawn),inactive
13,CCOC(=O)CCC(=O)Nc1ncnc2c1C(c1ccccc1)c1c(ccc3ccccc13)O2 (stereo not drawn),2 µM (active)
14,Cn1c(C(=O)NCCN2CCc3ccccc3C2)cc2c(=O)[nH]c3ccccc3c21,inactive
15,CC(=O)n1nc2nc(C)cc(C)c2c1N,inactive
16,O=[N+]([O-])c1cc2c(cc1/C=N/n1c(-c3ccccc3)n[nH]c1=S)OCO2,inactive
17,N#Cc1c(-c2ccccc2)c(-c2ccccc2)nn(CC(=O)NNC(=O)Nc2ccc(Cl)c(Cl)c2)c1=O,inactive
18,CC1CCCCN1S(=O)(=O)c1ccc(C(=O)Nc2sccc2C(N)=O)cc1 (stereo not drawn),12.6 µM (active) and 14.1 µM (active)
19,CCOc1ccc(-n2c(=S)sc3c(=O)[nH]c(SCC(=O)C(C)(C)C)nc32)cc1,7.08 µM (active)

row,SMILES,Potency
1,CC1(C)Cc2c(c(N3CCOCC3)nc3sc4c(NCC5CCCO5)nnnc4c23)CS1 (stereo not drawn),inactive
2,Cc1ccc(NC(=S)NNC(C)(C)C)cc1,inactive
3,O=C(Nc1ccc(Oc2c(F)c(F)c(F)c(F)c2F)cc1)OC1CCN2Cc3ccccc3N=C12 (stereo not drawn),11.2 µM (active)
4,CC(=O)c1c(C(C)=O)c(C)n(NC(=O)c2cccnc2)c1C,inactive
5,CC1(C)O[C@@H]2C[C@H]3[C@@H]4C[C@H](F)C5=CC(=O)CC[C@]5(C)[C@H]4[C@@H](O)C[C@]3(C)[C@]2(C(=O)CO)O1,inactive
6,CN(C)c1nc(=Nc2cccc(Cl)c2)ss1,inactive
7,Cc1nc(NC(=S)Nc2ccccc2)sc1C,inactive
8,O=C(Cc1ccccc1)Nc1ncnc2c1C(c1ccccc1)c1c(ccc3ccccc13)O2 (stereo not drawn),1.58 µM (active)
9,COc1ccc(N(CC(=O)Nc2cccc(SC)c2)S(C)(=O)=O)cc1Cl,inactive
10,COc1ccc(/C=C2\CCCC3C2=NN(C(=O)c2ccco2)C3c2ccc(OC)c(OC)c2)cc1OC (stereo not drawn),inactive
11,Cc1oc2c(c1C(=O)NCc1cccnc1)C(=O)c1ccccc1C2=O,inactive
12,CC(C)(C)OC(=O)Nc1ncnc2c1C(c1ccccc1)c1c(ccc3ccccc13)O2 (stereo not drawn),3.55 µM (active)
13,C/C(=N\Nc1ncc(Cl)cc1Cl)c1ccccn1,5.62 µM (active)
14,COc1cccc(C2c3c(ncn(CCCN4CCOCC4)c3=N)Oc3ccc4ccccc4c32)c1 (stereo not drawn),14.1 µM (active)
15,CC(C)Cc1nc(N2CCN(C(=O)c3ccccc3)CC2)c(C#N)c2c1CCC2,inactive
16,COc1ccc(NC(=O)/C(Cl)=C(/Cl)S(=O)Cc2ccc(C)cc2)cn1 (stereo not drawn),2.24 µM (active)
17,COc1ccc(C(=O)N(Cc2ccco2)Cc2cccs2)c(O)c1,inactive
18,Oc1ccc(N=Nc2nccs2)c(O)c1,inactive
19,Cc1ccc(Nc2cc(C)nn2-c2nc(C)cc(C)n2)cc1,inactive
